# Laboratory results from the supplement of paper PMC11732987, “Enantioselective OTUD7B fragment discovery through chemoproteomics screening and high-throughput optimisation” (Communications Chemistry, 2025).
# Unmarked numbers belong to inactive results.
# Legend:
# Assay in all cases: log2 ratio of Biotin-Ahx-Ub-VS probe labelling (fragment/DMSO); higher = less target engagement (more negative = stronger competition), active = hit call of the paper (q ≤ 0.05, log2 ratio ≤ -1)
# Conditions in all cases: compound concentration: 200 uM; treatment time: 3 h
# [1] = molecular target: T1, USP19 (UniProt O94966)
# T1 sequence (whole entry): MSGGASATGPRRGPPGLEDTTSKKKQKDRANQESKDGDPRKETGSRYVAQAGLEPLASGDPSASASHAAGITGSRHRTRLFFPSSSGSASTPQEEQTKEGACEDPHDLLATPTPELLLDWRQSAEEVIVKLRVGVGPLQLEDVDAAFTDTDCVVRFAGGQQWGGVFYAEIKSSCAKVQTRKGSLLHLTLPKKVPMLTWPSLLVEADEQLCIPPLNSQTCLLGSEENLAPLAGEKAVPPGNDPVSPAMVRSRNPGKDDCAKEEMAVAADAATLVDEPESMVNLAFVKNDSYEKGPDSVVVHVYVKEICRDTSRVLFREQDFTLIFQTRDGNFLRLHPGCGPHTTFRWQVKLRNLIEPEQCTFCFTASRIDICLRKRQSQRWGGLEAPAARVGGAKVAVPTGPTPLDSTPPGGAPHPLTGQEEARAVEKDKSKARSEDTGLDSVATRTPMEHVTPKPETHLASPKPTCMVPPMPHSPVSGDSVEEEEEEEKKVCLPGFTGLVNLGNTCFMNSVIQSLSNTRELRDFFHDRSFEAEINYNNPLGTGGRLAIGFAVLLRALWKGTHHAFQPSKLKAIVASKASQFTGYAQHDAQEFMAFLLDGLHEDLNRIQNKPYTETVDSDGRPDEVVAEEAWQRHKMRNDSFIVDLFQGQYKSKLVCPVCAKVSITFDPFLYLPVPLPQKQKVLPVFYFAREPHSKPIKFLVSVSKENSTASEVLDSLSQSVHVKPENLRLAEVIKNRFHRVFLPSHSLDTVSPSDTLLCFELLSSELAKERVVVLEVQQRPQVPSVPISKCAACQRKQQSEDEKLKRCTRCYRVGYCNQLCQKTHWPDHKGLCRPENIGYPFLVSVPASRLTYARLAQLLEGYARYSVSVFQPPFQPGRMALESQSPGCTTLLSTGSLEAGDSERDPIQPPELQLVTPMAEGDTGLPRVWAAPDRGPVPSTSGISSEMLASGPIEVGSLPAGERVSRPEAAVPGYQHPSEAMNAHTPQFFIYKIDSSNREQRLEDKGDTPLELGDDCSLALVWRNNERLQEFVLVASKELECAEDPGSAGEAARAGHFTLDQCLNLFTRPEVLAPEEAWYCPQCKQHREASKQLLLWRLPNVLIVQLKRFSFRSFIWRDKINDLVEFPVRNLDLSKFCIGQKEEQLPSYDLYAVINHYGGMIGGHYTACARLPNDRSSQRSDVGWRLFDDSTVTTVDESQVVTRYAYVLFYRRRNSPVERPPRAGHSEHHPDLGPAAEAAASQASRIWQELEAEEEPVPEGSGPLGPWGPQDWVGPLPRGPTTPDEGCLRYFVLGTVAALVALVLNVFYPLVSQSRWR
# Summary of the method: (§1)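 Labelled DUBs from HEK293T lysate were NeutrAvidin-enriched, digested with LysC and trypsin, and run by diaPASEF LC-MS/MS. Before that, each 495 µg sample in Tris/CHAPS/IGEPAL buffer with protease inhibitors was treated in triplicate with fragment at 200 µM or vehicle for 3 h, then with Biotin-Ahx-Ub-VS at 0.5 µM final for 1 h. Values are average log2 ratios of fragment over vehicle by unpaired t-test, based on global-median-normalised Spectronaut label-free quantities from proteins with ≥2 unique peptides.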
# [2] = molecular target: T2, USP22 (UniProt Q9UPT9)
# T2 sequence (whole entry): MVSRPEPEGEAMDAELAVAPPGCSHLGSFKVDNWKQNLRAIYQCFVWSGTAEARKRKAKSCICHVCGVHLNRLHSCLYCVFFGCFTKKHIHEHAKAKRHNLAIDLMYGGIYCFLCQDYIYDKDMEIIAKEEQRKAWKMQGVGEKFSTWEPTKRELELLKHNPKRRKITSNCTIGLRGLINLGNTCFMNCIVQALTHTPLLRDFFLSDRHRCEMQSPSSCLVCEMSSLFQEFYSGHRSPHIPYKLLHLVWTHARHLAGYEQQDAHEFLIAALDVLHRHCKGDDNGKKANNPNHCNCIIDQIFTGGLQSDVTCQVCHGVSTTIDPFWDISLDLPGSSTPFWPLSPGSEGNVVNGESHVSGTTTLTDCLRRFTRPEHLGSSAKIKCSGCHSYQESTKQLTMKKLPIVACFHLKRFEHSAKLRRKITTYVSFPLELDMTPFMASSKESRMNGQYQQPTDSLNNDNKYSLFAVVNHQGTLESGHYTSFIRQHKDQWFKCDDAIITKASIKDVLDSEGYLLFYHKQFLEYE
# Summary of the method: as §1
# [3] = molecular target: USP24 (UniProt Q9UPU5)
# Chain of USP24 (Q9UPU5 whole entry): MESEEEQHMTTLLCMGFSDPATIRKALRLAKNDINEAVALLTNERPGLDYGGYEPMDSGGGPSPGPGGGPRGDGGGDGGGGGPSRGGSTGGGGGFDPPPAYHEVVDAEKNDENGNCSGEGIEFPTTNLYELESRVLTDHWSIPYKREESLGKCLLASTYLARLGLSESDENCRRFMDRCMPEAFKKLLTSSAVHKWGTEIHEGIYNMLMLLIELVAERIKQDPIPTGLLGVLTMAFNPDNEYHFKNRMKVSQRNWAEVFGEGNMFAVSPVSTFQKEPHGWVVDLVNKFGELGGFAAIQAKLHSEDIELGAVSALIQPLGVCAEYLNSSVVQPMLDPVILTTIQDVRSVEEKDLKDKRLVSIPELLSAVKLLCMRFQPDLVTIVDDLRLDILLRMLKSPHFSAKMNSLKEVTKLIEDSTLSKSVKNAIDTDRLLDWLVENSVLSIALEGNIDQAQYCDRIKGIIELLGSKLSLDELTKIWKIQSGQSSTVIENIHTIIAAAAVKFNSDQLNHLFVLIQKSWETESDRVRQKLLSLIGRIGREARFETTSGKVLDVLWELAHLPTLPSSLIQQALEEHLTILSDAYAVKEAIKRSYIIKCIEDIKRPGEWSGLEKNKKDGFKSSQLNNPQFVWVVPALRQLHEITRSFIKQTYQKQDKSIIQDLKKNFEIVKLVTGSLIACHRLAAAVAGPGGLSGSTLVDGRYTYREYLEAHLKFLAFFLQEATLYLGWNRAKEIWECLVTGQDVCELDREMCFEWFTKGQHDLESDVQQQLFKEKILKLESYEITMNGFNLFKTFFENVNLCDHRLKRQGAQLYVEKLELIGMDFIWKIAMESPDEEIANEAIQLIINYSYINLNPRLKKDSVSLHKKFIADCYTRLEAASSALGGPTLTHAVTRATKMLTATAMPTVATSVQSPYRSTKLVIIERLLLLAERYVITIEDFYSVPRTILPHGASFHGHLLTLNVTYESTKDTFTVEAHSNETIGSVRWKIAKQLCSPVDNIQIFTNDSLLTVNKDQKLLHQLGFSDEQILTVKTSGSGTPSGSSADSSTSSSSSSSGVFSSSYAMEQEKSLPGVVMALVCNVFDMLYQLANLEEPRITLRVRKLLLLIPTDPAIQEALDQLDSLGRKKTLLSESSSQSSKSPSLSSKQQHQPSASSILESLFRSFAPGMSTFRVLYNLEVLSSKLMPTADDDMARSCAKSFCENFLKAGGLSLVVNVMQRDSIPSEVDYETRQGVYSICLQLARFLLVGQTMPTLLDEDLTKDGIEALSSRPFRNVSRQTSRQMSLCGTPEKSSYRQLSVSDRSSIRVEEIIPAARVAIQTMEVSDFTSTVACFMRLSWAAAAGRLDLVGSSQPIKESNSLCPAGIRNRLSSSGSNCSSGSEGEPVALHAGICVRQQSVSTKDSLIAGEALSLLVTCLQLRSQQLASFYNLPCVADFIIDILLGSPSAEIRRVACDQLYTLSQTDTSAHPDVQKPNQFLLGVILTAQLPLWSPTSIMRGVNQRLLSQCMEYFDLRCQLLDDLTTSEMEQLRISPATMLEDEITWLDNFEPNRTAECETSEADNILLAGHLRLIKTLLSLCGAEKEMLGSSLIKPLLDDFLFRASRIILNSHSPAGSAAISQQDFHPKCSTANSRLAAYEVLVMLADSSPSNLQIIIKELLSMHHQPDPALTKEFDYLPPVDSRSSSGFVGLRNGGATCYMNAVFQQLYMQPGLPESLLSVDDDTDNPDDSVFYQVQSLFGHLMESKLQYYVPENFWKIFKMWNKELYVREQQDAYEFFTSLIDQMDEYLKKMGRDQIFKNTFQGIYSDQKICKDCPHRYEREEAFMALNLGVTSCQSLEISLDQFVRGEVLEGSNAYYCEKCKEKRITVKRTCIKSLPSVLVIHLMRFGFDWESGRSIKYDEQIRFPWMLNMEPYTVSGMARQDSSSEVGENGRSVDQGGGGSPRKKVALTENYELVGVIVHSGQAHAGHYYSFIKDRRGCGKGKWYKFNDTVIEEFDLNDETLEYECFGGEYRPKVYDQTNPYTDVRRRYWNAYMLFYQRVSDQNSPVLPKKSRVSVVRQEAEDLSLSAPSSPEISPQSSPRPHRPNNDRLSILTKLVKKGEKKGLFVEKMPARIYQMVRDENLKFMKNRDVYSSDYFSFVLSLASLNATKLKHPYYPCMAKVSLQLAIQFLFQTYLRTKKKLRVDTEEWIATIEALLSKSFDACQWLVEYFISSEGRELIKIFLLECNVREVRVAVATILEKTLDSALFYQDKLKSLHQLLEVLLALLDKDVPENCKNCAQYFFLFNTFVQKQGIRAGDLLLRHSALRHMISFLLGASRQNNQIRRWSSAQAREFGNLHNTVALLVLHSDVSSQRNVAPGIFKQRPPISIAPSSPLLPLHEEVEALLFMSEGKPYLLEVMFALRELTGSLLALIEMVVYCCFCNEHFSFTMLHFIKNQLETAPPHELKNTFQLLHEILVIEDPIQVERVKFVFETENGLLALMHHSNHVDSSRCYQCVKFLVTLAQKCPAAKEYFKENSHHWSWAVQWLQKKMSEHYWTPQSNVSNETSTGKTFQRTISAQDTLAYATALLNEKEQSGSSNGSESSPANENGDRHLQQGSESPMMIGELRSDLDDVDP
# Summary of the method: as §1
# [4] = molecular target: T3, USP25 (UniProt Q9UHP3)
# T3 sequence (whole entry): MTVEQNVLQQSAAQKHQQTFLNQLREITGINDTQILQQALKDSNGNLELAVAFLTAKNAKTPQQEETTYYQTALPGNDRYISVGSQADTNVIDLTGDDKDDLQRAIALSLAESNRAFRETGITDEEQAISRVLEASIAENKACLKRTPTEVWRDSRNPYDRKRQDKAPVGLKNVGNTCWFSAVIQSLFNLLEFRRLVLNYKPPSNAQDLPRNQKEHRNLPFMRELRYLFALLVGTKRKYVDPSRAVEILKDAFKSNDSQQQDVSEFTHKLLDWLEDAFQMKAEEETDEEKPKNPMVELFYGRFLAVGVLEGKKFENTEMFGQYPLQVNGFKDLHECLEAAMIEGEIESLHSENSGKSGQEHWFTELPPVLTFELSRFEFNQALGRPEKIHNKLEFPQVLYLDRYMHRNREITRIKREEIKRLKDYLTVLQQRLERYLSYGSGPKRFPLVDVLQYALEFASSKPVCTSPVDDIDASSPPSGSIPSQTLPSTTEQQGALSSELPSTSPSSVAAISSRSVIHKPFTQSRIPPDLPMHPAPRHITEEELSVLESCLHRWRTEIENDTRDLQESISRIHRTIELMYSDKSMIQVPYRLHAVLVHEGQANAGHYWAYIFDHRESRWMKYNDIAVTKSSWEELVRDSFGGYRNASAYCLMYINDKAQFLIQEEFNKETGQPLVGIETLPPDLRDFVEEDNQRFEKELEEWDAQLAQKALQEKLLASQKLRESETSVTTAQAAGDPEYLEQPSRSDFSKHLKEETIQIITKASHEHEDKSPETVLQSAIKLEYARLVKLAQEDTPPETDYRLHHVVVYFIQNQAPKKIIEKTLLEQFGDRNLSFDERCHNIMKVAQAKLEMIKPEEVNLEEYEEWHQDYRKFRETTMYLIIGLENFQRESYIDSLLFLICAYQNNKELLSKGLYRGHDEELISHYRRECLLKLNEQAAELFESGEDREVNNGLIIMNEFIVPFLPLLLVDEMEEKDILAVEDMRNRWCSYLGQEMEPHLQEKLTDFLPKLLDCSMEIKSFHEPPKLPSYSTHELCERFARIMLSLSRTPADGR
# Summary of the method: as §1
# [5] = molecular target: T4, USP28 (UniProt Q96RU2)
# T4 sequence (whole entry): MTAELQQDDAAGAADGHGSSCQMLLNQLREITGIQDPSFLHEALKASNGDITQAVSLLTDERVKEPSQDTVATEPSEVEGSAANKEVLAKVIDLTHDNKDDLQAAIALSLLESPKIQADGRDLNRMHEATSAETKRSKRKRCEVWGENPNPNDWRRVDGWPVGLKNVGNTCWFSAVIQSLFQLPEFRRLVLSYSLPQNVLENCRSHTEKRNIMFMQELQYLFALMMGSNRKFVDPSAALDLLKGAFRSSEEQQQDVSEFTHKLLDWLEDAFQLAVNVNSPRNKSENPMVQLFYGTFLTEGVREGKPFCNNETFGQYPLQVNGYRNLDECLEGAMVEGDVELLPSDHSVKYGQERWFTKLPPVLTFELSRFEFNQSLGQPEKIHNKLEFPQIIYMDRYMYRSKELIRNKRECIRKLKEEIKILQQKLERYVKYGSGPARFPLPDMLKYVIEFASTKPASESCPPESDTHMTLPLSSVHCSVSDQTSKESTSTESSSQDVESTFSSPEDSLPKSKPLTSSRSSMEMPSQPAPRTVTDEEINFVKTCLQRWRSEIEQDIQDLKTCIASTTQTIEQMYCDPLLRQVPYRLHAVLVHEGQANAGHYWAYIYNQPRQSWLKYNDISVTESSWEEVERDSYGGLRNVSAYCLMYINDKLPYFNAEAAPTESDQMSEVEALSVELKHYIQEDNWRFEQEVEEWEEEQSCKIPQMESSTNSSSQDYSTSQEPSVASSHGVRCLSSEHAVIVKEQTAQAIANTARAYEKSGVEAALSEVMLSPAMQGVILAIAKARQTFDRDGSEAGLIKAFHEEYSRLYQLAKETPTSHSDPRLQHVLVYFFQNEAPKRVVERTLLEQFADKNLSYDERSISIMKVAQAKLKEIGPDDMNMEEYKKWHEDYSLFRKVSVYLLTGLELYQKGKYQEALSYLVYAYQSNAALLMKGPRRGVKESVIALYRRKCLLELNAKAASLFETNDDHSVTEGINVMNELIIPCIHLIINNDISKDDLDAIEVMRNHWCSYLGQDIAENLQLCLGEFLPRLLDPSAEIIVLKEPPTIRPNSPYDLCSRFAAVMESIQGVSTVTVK
# Summary of the method: as §1
structure (smiles),measurement,setting,value
Cc1n[nH]c2c1CN(C(=O)CCl)CC2,log2 ratio of Biotin-Ahx-Ub-VS probe labelling,[1],-1.23 (active)
same,log2 ratio of Biotin-Ahx-Ub-VS probe labelling,[2],-0.846
same,log2 ratio of Biotin-Ahx-Ub-VS probe labelling,[3],-1.26 (active)
same,log2 ratio of Biotin-Ahx-Ub-VS probe labelling,[4],-0.783
same,log2 ratio of Biotin-Ahx-Ub-VS probe labelling,[5],-1.29 (active)
